Test results taken from PubChem BioAssay AID504834 (National Center for Advancing Translational Sciences (NCATS), 2011).
In all, about 320,000 compounds went through this assay and about 22,000 (6.9%) were called active. Where a call stands in place of a potency, no number is given. Not shown: some 27% with an inconclusive outcome. The call rests on the fitted dose curve; in most records, active means well fitted inhibition curve with a large enough effect; inconclusive means small, poorly fitted or top-dose-only effect, or another doubt; inactive means no such curve, though single readings can be large or run the other way. This excerpt belongs to a sample that is enriched for actives.
Potency means the concentration at half of the fitted maximal effect.

Test: Primary qHTS for delayed death inhibitors of the malarial parasite plastid, 96 hour incubation
Details: P. falciparum luciferase reporter growth; series mostly up to 28.7 µM
Method in brief: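 Erythrocytes infected with luciferase-expressing P. falciparum were dispensed at 2% hematocrit and 0.05% parasitemia (final), then incubated with compounds 96 hours at 37 C in 5% CO2. Luminescence after detection reagent addition reported growth.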
In the case of `Cc1cc(C)nc(Nc2n[nH]c(-c3ccccc3N)n2)n1`, the Potency is reported as “inactive”.
For `CCOc1ccc(C)cc1S(=O)(=O)NC1CCCCCC1`, the Potency was “inactive”.
With `O=C(OCC(=O)N1CCOCC1)c1ccc2ccccc2c1` the Potency was “inactive”.
With `COc1ccc(-n2ncc3c(SCC(=O)NNC(C)=O)ncnc32)cc1` the Potency was “inactive”.
For `Cc1cnc(C(=O)Oc2cccc(Cl)c2Cl)cn1`, the Potency was “inactive”.
For `CC(=O)N1CC[n+]2c(-c3ccc([N+](=O)[O-])cc3)csc21`, the Potency was “inactive”.
For `O=C(NCCS(=O)(=O)NCc1ccc(Cl)cc1)c1ccccc1`, the Potency was “inactive”.
For `COc1cc(OC)cc(C(=O)Nc2ccc(S(=O)(=O)Nc3cc(C)on3)cc2)c1`, the Potency was “inactive”.
For `CN(c1ccccc1)S(=O)(=O)c1ccc(NC(=O)COc2ccccc2)cc1`, the Potency was “inactive”.
For `O=C(CSc1nnc(SCc2ccc(F)cc2)s1)Nc1ccc(C(=O)O)cc1`, the Potency was “inactive”.
For `CO[C@H]1[C@@H]2C=CO[C@@H](O[C@H]3O[C@@H](CO)[C@H](O)[C@@H](O)[C@@H]3O)[C@@H]2[C@@]2(CO)O[C@@H]12`, the Potency was “inactive”.
In the case of `COc1ccc(-c2cc(C(=O)N3CCN(c4ccc(F)cc4)CC3)no2)cc1`, the Potency is reported as “inactive”.
In the case of `Cn1c(SCC(=O)OC2CCCCC2)nnc1-c1ccc(S(=O)(=O)N2CCCC2)cc1`, the Potency is reported as 2.33 µM (active).
In the case of `CCN(CC)S(=O)(=O)c1cc(C(=O)Nc2cc(S(=O)(=O)N3CCOCC3)ccc2N2CCCC2)ccc1F`, the Potency is reported as 2.62 µM (active).
For `CCN(CC)CCCNC(=O)c1cc2c(=O)[nH]c3ccc(C)cc3c2s1`, the Potency was “inactive”.
With `COc1c(O)ccc2c1-c1c3c(cc4c1C(C2)N(C)CC4)OCO3` (stereo not drawn) the Potency was “inactive”.
In the case of `O=C(NCCc1ccccn1)c1cccnc1Oc1ccc(Cl)cc1`, the Potency is reported as “inactive”.
In the case of `O=C1CC2(CCN(C(=O)COc3ccc(F)cc3)CC2)Oc2ccccc21`, the Potency is reported as “inactive”.
For `CN(C)/N=C/c1cn(-c2ccccc2)nc1-c1cccnc1`, the Potency was “inactive”.
For `O=C(N/N=C/C=C/c1ccccc1)C1CC1(c1ccccc1)c1ccccc1` (stereo not drawn), the Potency was 10.4 µM (active).
With `NCCCCCC(=O)N/N=C/c1ccc2nccnc2c1` the Potency was “inactive”.
For `CCO[C@H]1OC(C(=O)O)=C[C@@H](C2CCCCC2)[C@@H]1CCCO`, the Potency was “inactive”.
For `COc1ccccc1N(C)C(=O)c1cc(S(=O)(=O)N2CCc3ccccc32)cn1C`, the Potency was “inactive”.
In the case of `Cc1cccc(C(=O)NCc2nnc(SC(C)C(=O)Nc3nnc(C)s3)n2C)c1` (stereo not drawn), the Potency is reported as “inactive”.
For `Cn1nc(C(=O)OCC(=O)N(Cc2ccccc2)C(C)(C)C)c2ccccc2c1=O`, the Potency was “inactive”.
For `O=C(Nc1cccc(NC(=O)c2ccc(Br)cc2)c1)c1ccccc1`, the Potency was “inactive”.
With `O=C1c2ccccc2C(=O)N1c1cccc2ccccc12` the Potency was “inactive”.
For `C=CCOc1ccc(/C=C/C(=O)OCC(=O)NCC2CCCO2)cc1` (stereo not drawn), the Potency was “inactive”.
For `O=S(=O)(Cc1nnnn1-c1ccccc1)c1ccccc1`, the Potency was “inactive”.
In the case of `CC(C)(c1ccccc1)c1ccc(OCCN)cc1`, the Potency is reported as “inactive”.
With `c1ccc2cc(CCCc3cc4ccccc4cn3)ncc2c1` the Potency was “inactive”.
In the case of `COc1ccc(N(CC(=O)Nc2ccc(F)c(F)c2)S(=O)(=O)c2c(C)[nH]c(=O)[nH]c2=O)cc1`, the Potency is reported as “inactive”.
In the case of `Cc1ccccc1NC(=O)Cn1c(=O)n(CC2CCCO2)c(=O)c2ccccc21` (stereo not drawn), the Potency is reported as 2.33 µM (active).
In the case of `CCOc1ccccc1-c1cc(C(=O)N2CCOCC2)c2ccccc2n1`, the Potency is reported as “inactive”.
In the case of `O=C(/C=C/c1ccc(OCc2c(F)cccc2Cl)cc1)N1CCOCC1`, the Potency is reported as 10.4 µM (active).
For `O=C(O)CCn1c(O)c(C=C2N=c3ccccc3=N2)sc1=S`, the Potency was 4.65 µM (active).
With `O=S(=O)(Cc1noc(-c2ccc(OC(F)(F)F)cc2)n1)c1ccc(F)cc1` the Potency was “inactive”.
For `CCCCn1c(N)c(N(CC(C)C)C(=O)c2ccc(-n3c(C)ccc3C)cc2)c(=O)[nH]c1=O`, the Potency was “inactive”.
In the case of `COc1ccccc1NC(=O)CSc1nnc(C)n1CC1CCCO1` (stereo not drawn), the Potency is reported as “inactive”.
With `CCOC(=O)c1ccc(NC(=O)c2nc[nH]c2C(=O)N[C@@H](CCCCNC(=O)OC(C)(C)C)C(=O)OC(C)(C)C)cc1` the Potency was 5.86 µM (active).
With `O=C(CCC(=O)c1ccccc1)NCc1cccc(C(F)(F)F)c1` the Potency was “inactive”.
In the case of `Cc1cc(C)c(SCCc2ccncc2)c(C)c1`, the Potency is reported as 10.4 µM (active).
In the case of `N#Cc1ccc(-c2ccc(F)cc2)nc1Sc1ccccc1`, the Potency is reported as “inactive”.
With `CCCc1cc(-c2n[nH]c(=S)n2CC)c2ccccc2n1` the Potency was 1.65 µM (active).
In the case of `Cc1nc2ccccc2c(=O)n1-c1ccc(Cl)cc1Cl`, the Potency is reported as “inactive”.
In the case of `COc1ccc(Cl)cc1C(=O)NCc1cn(C)nc1C`, the Potency is reported as “inactive”.
In the case of `CCCSc1nc2c(c(=O)n(C)c(=O)n2C)n1Cc1ccc(C)cc1`, the Potency is reported as 13.1 µM (active).
In the case of `CCC1(c2ccccc2)NC(=O)N(CC(=O)Nc2ccccc2C(=O)NC2CCCC2)C1=O` (stereo not drawn), the Potency is reported as “inactive”.
With `CCOC(=O)c1c(-c2ccccc2)oc2cc(Br)c(O)cc12` the Potency was “inactive”.
In the case of `CCc1cccc(CC)c1NC(=S)NCc1ccc2[nH]c(C)cc2c1`, the Potency is reported as 2.62 µM (active).
For `CN(C(=O)COC(=O)Cn1cnc2c1c(=O)n(C)c(=O)n2C)C1(C#N)CCCCC1`, the Potency was “inactive”.
For `COc1ccc(C(C#N)(CC(=O)O)c2cnccn2)cc1OC` (stereo not drawn), the Potency was “inactive”.
For `CCN(CC)S(=O)(=O)c1ccc(N2CCOCC2)c(NC(=O)C(C)Oc2ccc(F)cc2)c1` (stereo not drawn), the Potency was 14.7 µM (active).
For `O=C(NCc1ccco1)/C(=C/c1ccco1)NC(=O)c1ccccc1`, the Potency was “inactive”.
With `Cn1c(N)c(C(=O)COC(=O)COc2ccc(Cl)cc2)c(=O)n(C)c1=O` the Potency was “inactive”.
With `CCOc1ccc(N(CC)S(=O)(=O)c2cccc3nsnc23)cc1` the Potency was 6.57 µM (active).
In the case of `COc1ccc2[nH]c3ccc(OC)cc3c2c1`, the Potency is reported as “inactive”.
For `Cc1cccc(NC(=O)c2cccc(C(F)(F)F)c2)c1`, the Potency was “inactive”.
For `COc1ccc(NC(=O)CS(=O)(=O)c2ccccc2)cc1`, the Potency was “inactive”.
In the case of `CCOC(=O)c1ccccc1NC(=O)CSc1nc2ccccc2c(=O)[nH]1`, the Potency is reported as “inactive”.
For `COc1ccc([N+](=O)[O-])cc1NCC(=O)c1ccc(C)cc1`, the Potency was “inactive”.
With `O=C(O)c1ccccc1C(=O)NC1=NN(c2ccccc2)CC1` the Potency was “inactive”.
In the case of `C#C[C@]1(O)CC[C@H]2[C@@H]3CCC4=CC(=O)CC[C@@H]4[C@H]3CC[C@@]21CC`, the Potency is reported as 7.57 µM (active).
